Results from the supplement of paper PMC10338343.
± gives the standard deviation.

tested on: MILI (PIWIL2) piRISC loaded with L1MC piRNA (26 nt); assay: pre-steady-state target cleavage rate (min^-1); guide: L1MC piRNA 5'p-UAACUAAAUACUAUGCAAGCUGUAGG; MIWI and MILI are mouse PIWI proteins and EfPiwi is from a freshwater sponge; tags in brackets are library labels; higher = faster piRNA-guided slicing of the target; conditions: auxiliary factor: 500 nM mouse GTSF1
Outline: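 Cleave-'n-Seq used a transcribed, DNA-blocked target RNA library at 0.1 nM and active affinity-purified piRISC with one synthetic guide at 1 nM, with or without 500 nM GTSF1 partner protein, in HEPES–potassium acetate buffer at 33 °C for 0–8 or 0–960 min. Uncleaved targets were sequenced and normalised to depth and to weakly complementary targets, and three trials were pooled with k3 capped at 0.0001 min^-1. The pre-steady-state cleavage rate was estimated by a burst-and-steady-state fit.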

Compared with UCCUGGAUCACCUUGCAUAGUUUUUAGUUA, UCCUGGAACAGCUAGCAUAGUAUUUUCAAA is higher in “pre-steady-state target cleavage rate” value: 0.016 ± 0.0061 for the first, 0.0419 ± 0.014 for the second.

Going from UCCUGCUACAGCUUGCAAUGUAUUUUCAAA to UCCUGGAUGUCGUUGCUUAGUAUUAAGUUA, the “pre-steady-state target cleavage rate” value rises from 0.00975 ± 0.0041 to 0.03 ± 0.0099.

Going from UCCUGCUACACGAUGCAUAGUAUUUACAAA to UCCUGCUUGUGCUUGCAUAGUAUUUACAAA, the “pre-steady-state target cleavage rate” value falls from 0.0504 ± 0.02 to 0.0112 ± 0.0055.

First: UCCUGGAUGUCGAAGCAUAGUAUUUCAGUUA
Second: UCCUGCUACACCUUGCAUAGUAUUUAGAAA
The “pre-steady-state target cleavage rate” value of the first is lower: 0.0176 ± 0.0068 for the first, 0.169 ± 0.036 for the second.

Going from UCCUCCUACAGCUUGCUAUGUAUUUACAAA to UCCUGGAUGUCGAAGCAUAGUAUUUAGUAA, the “pre-steady-state target cleavage rate” value rises from 0.00653 ± 0.0036 to 0.0199 ± 0.0047.

First: UCCUGGAUGAGCUUGCAUAGUAUAUAGAUA
Second: UCCUGGAUCAGCUUGCAUAGUAAAAAGUAA
The “pre-steady-state target cleavage rate” value of the first is lower: 0.019 ± 0.0076 for the first, 0.108 ± 0.021 for the second.

Going from UCCUGGAUGUCGAUGCAUAGUAUUGUAGUUA to UCCUGGUACACCUUGCAUAGUAUUUACUUA, the “pre-steady-state target cleavage rate” value rises from 0.0505 ± 0.016 to 0.108 ± 0.041.

Going from UCCUGGAUGAGCAACCAUAGUAUUUAGUAA to UCCUGGAACAGGUUGCAUAGUAUUUAGAAA, the “pre-steady-state target cleavage rate” value rises from 0.0492 ± 0.016 to 0.163 ± 0.026.

First: UCCUGGAUGUCCUUGCAAAGUAUUUAGAUA
Second: UCCUGGUUGAGCUUGCAUAGUAUUUAGAAA
The “pre-steady-state target cleavage rate” value of the first is lower: 0.0324 ± 0.012 for the first, 0.0925 ± 0.026 for the second.

Going from UCCUGGAUGAGCUUGCUUAGAAUUUAGUUA to UCCUGGAUGUCGAACCUAUAGUAUUUAGUUA, the “pre-steady-state target cleavage rate” value falls from 0.0121 ± 0.0047 to 0.00362 ± 0.0029.

UCCUGGAUCAGCUUGCAUUCUAUUUAGUUA and UCCUCCUAGUCCUUGCAUAGUAUUUACAAA are within error of each other in “pre-steady-state target cleavage rate” value: 0.0266 ± 0.0066 for the first, 0.0299 ± 0.0097 for the second.

Compared with UCCUGGAUGUCGAACGUAUCUAUUUAGGUA, UCCUGGAUGUCCUUGCUAUGUAUUUAGUUA is higher in “pre-steady-state target cleavage rate” value: less than 0.0001 for the first, 0.00552 ± 0.0044 for the second.

Compared with UCCUGCUACACCUUGCAUAGUAUAUAGUUA, UCCUGGUAGAGCUUGCAUAGUAUUUACAAA is lower in “pre-steady-state target cleavage rate” value: 0.18 ± 0.037 for the first, 0.015 ± 0.0066 for the second.

Compared with UCCUGGAUGACGUUGCAUAGUAUUUACAAA, UCCUCCUACAGCUUGCUUAGUAUUAAGUUA is higher in “pre-steady-state target cleavage rate” value: 0.0104 ± 0.0057 for the first, 0.116 ± 0.018 for the second.

First: UCCUGGAUGUCCUAGCAAAGUAUUUAGUUA
Second: UCCUGGUACAGCAAGCAUAGUAUUUUCAAA
The “pre-steady-state target cleavage rate” value of the first is lower: 0.00585 ± 0.0032 for the first, 0.0777 ± 0.022 for the second.

First: UCCUGGAACAGCAACCAUAGUAUUUAGUAA
Second: UCCUGGAUGAGCUUGCAUAGUAUUUUGUAA
The “pre-steady-state target cleavage rate” value of the first is higher: 0.143 ± 0.019 for the first, 0.0267 ± 0.011 for the second.

UCCUGGAACACGAUGCAUAGUAUUUAGAAA and UCCUGCUACACCUUGCAUAGAAUUUAGUUA are within error of each other in “pre-steady-state target cleavage rate” value: 0.072 ± 0.018 for the first, 0.0952 ± 0.037 for the second.

UCCUGGAUGUCCUUGCAUAGUAUUGAGUUA and UCCUGGUACAGCUUGCAUAGUUUUUAGAUA are within error of each other in “pre-steady-state target cleavage rate” value: 0.0563 ± 0.019 for the first, 0.0378 ± 0.017 for the second.

First: UCCUGGAUGUCCUUCCAUAGUAUUUAGUAA
Second: UCCUGGAUCAGCUUGCAUUGAAUUUAGUUA
The “pre-steady-state target cleavage rate” value of the first is lower: 0.0112 ± 0.0045 for the first, 0.0248 ± 0.0084 for the second.

In the case of UCCUGGUACAGCUUGCAUUAGUAUUUAGUUA, the “pre-steady-state target cleavage rate” value is reported as 0.017 ± 0.0074.
